The values that follow come from PubChem BioAssay (NCATS).

The structures appear in SMILES notation. Results filed as inconclusive are left out. A number with no mark means an inactive call. Calls of active or inactive are those of the source. Calls come from the whole dose curve; as a rule, active = well fitted curve in the direction sought with a large enough effect; inconclusive = small, poorly fitted or top-dose-only effect, or another doubt; inactive = no such curve, though single readings can be large; an effect the other way counts as inactive or inconclusive.

Test [1] concerns the target Rap guanine nucleotide exchange factor 3 (Homo sapiens) (UniProt O95398). Put plainly: Confirmatory qHTS for antagonist of cAMP-regulated guanine nucleotide exchange factor 3 (EPAC1) (AID 1645880).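 For activity, negative = inhibition: plate controls were DMSO only for no effect and full effect of the ATA control for full effect.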 Note: nearly all actives have a fitted effect of over 55% in size. Note: potency is the fitted concentration of half-maximal effect. The conditions noted are these: EPAC1 Rap1B-BODIPY-GDP exchange, fluorescence; activity, negative = inhibition: at 115 µM (top of the series). The essentials: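 Nucleotide exchange uses 100 nM EPAC1, 250 nM RAP1B-BODIPY-GDP and 50 uM GDP, with compounds in a concentration-titration series. After 5 min at room temperature, fluorescence (480 nm ex/540 nm em) is read every 5 min for 30 min. Data are normalized to control ATA and DMSO.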
In general terms: Quantitative high-throughput screening tests each substance at several concentrations.

Test [2] has the same target. Put plainly: Confirmatory qHTS for agonist of cAMP-regulated guanine nucleotide exchange factor 3 (EPAC1) (AID 1645881).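 For activation: EPAC1 catalysed release of BODIPY-GDP from Rap1B seen as fluorescence loss; 100% = effect of cAMP agonist control.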 Note: nearly all actives have a fitted effect of over 75% in size. Note: potency is the fitted concentration of half-maximal effect.
Test [3] addresses Rap guanine nucleotide exchange factor 4 (Homo sapiens) (UniProt Q8WZA2). Put plainly: Confirmatory qHTS for agonist of cAMP-regulated guanine nucleotide exchange factor 4 (EPAC2) (AID 1645884). For activation: % is set by controls: 0 for no effect and ±100 for the full control effect.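 Note: nucleotide exchange releases bodipy-GDP from Rap1 and this lowers its fluorescence; nearly all actives have a fitted effect of over 65% in size.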 Note: potency is the fitted concentration of half-maximal effect.
Test [4] has as its target Rap guanine nucleotide exchange factor 3 (Homo sapiens) (UniProt O95398). Put plainly: Counterscreen qHTS for antagonist of cAMP-regulated guanine nucleotide exchange factor 3 (EPAC1) (AID 1645888).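 Note: fluorescence loss as bound BODIPY-GDP is released from Rap1B; % of control where 0% means no effect.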 The essentials:
(§1)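 Measured: fluorescence of BODIPY-GDP bound to Rap1B, which falls as exchange proceeds. Conditions include 50 uM competing GDP, 5 and 30 min reads, and a later cAMP challenge for antagonist detection.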
Background: Counterscreens check selectivity or assay interference.

For test [5] the target is unchanged. Put plainly: Counterscreen qHTS for agonist of cAMP-regulated guanine nucleotide exchange factor 3 (EPAC1) (AID 1645889). For activation: % of control where 0% means no effect. Note: nearly all actives have a fitted effect of over 40% in size. Note: potency is the fitted concentration of half-maximal effect. The procedure, abridged:
as §1

Chain of Rap guanine nucleotide exchange factor 3 (Homo sapiens) (O95398 whole entry, looked up): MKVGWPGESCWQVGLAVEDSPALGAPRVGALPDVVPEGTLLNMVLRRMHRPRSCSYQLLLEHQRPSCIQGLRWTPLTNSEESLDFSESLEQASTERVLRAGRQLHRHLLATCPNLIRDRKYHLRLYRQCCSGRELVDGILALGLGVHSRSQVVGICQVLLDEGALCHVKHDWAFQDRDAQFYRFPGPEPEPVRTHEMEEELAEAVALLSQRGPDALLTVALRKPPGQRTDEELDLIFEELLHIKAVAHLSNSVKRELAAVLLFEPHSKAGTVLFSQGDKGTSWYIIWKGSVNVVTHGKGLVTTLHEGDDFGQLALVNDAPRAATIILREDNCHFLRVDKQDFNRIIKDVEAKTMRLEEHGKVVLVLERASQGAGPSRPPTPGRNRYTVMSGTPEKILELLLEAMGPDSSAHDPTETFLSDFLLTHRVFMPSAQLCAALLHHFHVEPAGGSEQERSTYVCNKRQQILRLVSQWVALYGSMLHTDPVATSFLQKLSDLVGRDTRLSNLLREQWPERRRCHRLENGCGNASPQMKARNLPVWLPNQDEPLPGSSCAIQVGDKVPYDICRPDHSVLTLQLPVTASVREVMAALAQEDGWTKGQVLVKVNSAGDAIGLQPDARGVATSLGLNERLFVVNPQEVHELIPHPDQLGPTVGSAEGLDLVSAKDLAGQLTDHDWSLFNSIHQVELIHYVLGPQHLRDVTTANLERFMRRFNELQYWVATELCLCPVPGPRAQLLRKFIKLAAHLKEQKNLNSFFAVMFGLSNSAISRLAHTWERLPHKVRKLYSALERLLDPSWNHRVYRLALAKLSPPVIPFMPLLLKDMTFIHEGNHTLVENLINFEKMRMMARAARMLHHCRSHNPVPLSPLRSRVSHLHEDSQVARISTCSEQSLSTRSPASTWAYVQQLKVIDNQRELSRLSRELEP
Chain of Rap guanine nucleotide exchange factor 4 (Homo sapiens) (Q8WZA2 whole entry, looked up): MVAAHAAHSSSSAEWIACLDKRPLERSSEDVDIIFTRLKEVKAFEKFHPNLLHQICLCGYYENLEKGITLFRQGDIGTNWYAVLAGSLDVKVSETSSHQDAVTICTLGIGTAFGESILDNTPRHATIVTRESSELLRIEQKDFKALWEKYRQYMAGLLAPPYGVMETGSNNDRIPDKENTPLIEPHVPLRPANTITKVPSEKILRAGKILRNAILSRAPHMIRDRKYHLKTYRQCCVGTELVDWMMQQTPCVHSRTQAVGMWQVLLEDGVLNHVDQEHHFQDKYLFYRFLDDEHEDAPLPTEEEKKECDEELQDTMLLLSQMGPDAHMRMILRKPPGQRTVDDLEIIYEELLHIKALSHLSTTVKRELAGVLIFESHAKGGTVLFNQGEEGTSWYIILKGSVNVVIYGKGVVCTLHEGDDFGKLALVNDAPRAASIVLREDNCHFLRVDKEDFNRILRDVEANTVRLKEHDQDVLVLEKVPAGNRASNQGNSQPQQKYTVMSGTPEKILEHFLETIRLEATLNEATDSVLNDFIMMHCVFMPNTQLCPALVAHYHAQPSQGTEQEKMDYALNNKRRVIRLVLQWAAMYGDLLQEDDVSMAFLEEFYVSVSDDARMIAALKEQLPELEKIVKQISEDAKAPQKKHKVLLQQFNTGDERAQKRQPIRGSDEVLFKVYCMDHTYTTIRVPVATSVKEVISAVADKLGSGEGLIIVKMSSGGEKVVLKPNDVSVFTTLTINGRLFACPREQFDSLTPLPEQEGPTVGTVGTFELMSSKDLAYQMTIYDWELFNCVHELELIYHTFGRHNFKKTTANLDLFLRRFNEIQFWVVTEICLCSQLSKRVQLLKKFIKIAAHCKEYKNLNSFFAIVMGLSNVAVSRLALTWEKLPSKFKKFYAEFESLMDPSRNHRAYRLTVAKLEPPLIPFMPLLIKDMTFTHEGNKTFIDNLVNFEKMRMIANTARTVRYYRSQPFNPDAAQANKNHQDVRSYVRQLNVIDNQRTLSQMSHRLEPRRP

As for `O=C(CCCN1C(=O)/C(=C/c2ccccc2)SC1=S)Nc1ccccc1O`, the Potency result in test [1], in test [2], in test [3], in test [4] and in test [5] was “inactive” each time.
Take `Cn1c(=O)c2c(nc(NCCc3ccccc3)n2CC(=O)NCCc2ccccc2)n(C)c1=O`: the Potency result in test [1], in test [2], in test [3], in test [4] and in test [5] was “inactive” in each case.
For the compound `COc1cc(/C=C2\SC(=Nc3ccc(Cl)c(C(=O)O)c3)NC2=O)c(Br)c(Br)c1O`, in test [1], the Potency was 2.82 µM (active). Moreover, the Potency entry in test [2] is “inactive”. Also, the activation was 9.28% [at 17.1 µM, percent relative to cAMP agonist control] in test [3] and 0.17% [at 30.8 µM] in test [5]. Further, the activity change, negative = inhibition in test [4] was -1.87% [at 30.8 µM].
With `Cc1cc(C)c(S(=O)(=O)c2ccccc2C)c(SCC(C)C)n1`, the Potency result in test [1] and in test [2] was “inactive” in each case. The activation is 10.6% [at 17.1 µM, percent relative to cAMP agonist control] in test [3] and -2.44% [at 30.8 µM] in test [5]. The activity change, negative = inhibition in test [4] was -9.64% [at 30.8 µM].
For `O=C(CN1CCCCCC1)Nc1ccccc1Oc1ccccc1`, the Potency entry in test [1], in test [2], in test [3], in test [4] and in test [5] was “inactive” in each case.
Take `CCC(=O)NC(c1ccc(C)cc1)c1cc([N+](=O)[O-])c2cccnc2c1O` (stereo not given): the Potency in test [1] was 53.6 µM (active). Moreover, the Potency entry in test [2], in test [3], in test [4] and in test [5] was “inactive” each time.
As to `Cc1ccc(C(=O)NCCCNC(=O)c2ccc(Cl)cc2)cn1`, the Potency entry in test [1], in test [2], in test [3], in test [4] and in test [5] was “inactive” throughout.
Take `Cc1onc(-c2c(Cl)cccc2Cl)c1C(=O)c1ccc(F)cc1`: the Potency result in test [1], in test [2], in test [3], in test [4] and in test [5] was “inactive” in each case.
As for `CNc1ccc(-c2nc(-c3ccco3)no2)cc1[N+](=O)[O-]`, the Potency result in test [1], in test [2], in test [3], in test [4] and in test [5] was “inactive” in each case.
With `CCOC(=O)C1CCCCN1Cc1cccc(Oc2ccccc2)c1` (stereo not given), the Potency entry in test [1] and in test [2] was “inactive” throughout. The activation is 6.17% [at 17.1 µM, percent relative to cAMP agonist control] in test [3] and 29% [at 30.8 µM] in test [5]. For the same compound, the activity change, negative = inhibition in test [4] was -24.9% [at 30.8 µM].
For the compound `CCCC(=O)NCCCc1nc2ccccc2n1C`, the Potency result in test [1], in test [2], in test [3], in test [4] and in test [5] was “inactive” in each case.
As to `O=C(CN1C(=O)N/C(=C\c2ccccc2OCc2ccc(C(=O)O)cc2)C1=O)Nc1ccc(F)cc1`, the Potency in test [1] is 42.6 µM (active). Moreover, the Potency entry in test [2], in test [3], in test [4] and in test [5] was “inactive” in each case.
On to `O=C(O)Cc1ccc(N=Nc2c(O)c(C(=O)O)cc3ccccc23)cc1`, for which the Potency in test [1] is 33.8 µM (active). The Potency entry in test [2], in test [3], in test [4] and in test [5] was “inactive” throughout.
`CC1CCN(c2ccc3c(c2)S(=O)(=O)c2cccc(C(=O)NC4CCCCC4)c2C3=O)CC1`: the Potency result in test [1] and in test [4] was “inactive” throughout. Besides, the Potency in test [2] is 89.1 µM (active); in test [3], 100 µM (active); in test [5], 50.1 µM (active).
In the case of `O=C(c1ccccc1)c1cccc2ccccc12`, the Potency entry in test [1] and in test [2] was “inactive” throughout. In addition, the activation in test [3] was 6.02% [at 17.1 µM, percent relative to cAMP agonist control]; in test [5], 19% [at 30.8 µM]. In addition, in test [4], the activity change, negative = inhibition is -2.88% [at 30.8 µM].
On to `CCN(CC(=O)Nc1c(F)cccc1F)C(=O)/C=C/c1ccc2ccccc2n1`, for which, in test [1], the Potency was 8.49 µM (active). The Potency entry in test [2], in test [3], in test [4] and in test [5] was “inactive” each time.
Turning to `CCCCCN(C(=O)CCC(=O)OCC(=O)N1CCC(C)CC1)c1c(N)n(CCCC)c(=O)[nH]c1=O`, the Potency entry in test [1], in test [2], in test [3], in test [4] and in test [5] was “inactive” throughout.
Turning to `COc1ccc(OC)c(C(C[N+](=O)[O-])c2c(C)cc3ccccn23)c1` (stereo not given), the Potency result in test [1], in test [2], in test [3], in test [4] and in test [5] was “inactive” each time.
For `COC(=O)c1cn(C(=O)c2ccccc2Cl)c2ccccc12`, the Potency entry in test [1] and in test [2] was “inactive” in each case. Moreover, the activation in test [3] is 7.27% [at 17.1 µM, percent relative to cAMP agonist control]; in test [5], 20.7% [at 30.8 µM]. Moreover, the activity change, negative = inhibition in test [4] was -1.26% [at 30.8 µM].
Turning to `CCOC(=O)c1cc2c(ccn2C)n1Cc1ccccc1Cl`, the Potency result in test [1], in test [2], in test [3], in test [4] and in test [5] was “inactive” throughout.
Consider `O=C(c1ccccc1)C(c1ccccc1)c1ccccc1`, for which the Potency entry in test [1] and in test [2] was “inactive” throughout. The activation is 0.697% [at 17.1 µM, percent relative to cAMP agonist control] in test [3] and 12.8% [at 30.8 µM] in test [5]. For the same compound, the activity change, negative = inhibition in test [4] was 2.63% [at 30.8 µM].
Take `CCN(CC)CCN(C(=O)c1cc2ccccc2cc1OC)c1nc2ccc(F)cc2s1`: the Potency entry in test [1], in test [2], in test [3], in test [4] and in test [5] was “inactive” throughout.
In the case of `CC(=O)OCCNc1cc(N2CCN(C)CC2)c2noc3c2c1C(=O)c1ccccc1-3`, the Potency result in test [1], in test [2], in test [3], in test [4] and in test [5] was “inactive” throughout.
Regarding `CC1CN(C(=O)CCC(=O)NCc2ccc(F)cc2)c2ccccc2S1` (stereo not given), the Potency entry in test [1] and in test [2] was “inactive” each time. Moreover, the activation in test [3] was -4.63% [at 17.1 µM, percent relative to cAMP agonist control]; in test [5], 31.5% [at 30.8 µM]. In addition, the activity change, negative = inhibition in test [4] is -2.67% [at 30.8 µM].
Consider `Cc1ccc2oc(C(=O)N(Cc3ccc(N(C)C)cc3)CC3CCCO3)c(C)c2c1` (stereo not given), for which the Potency result in test [1], in test [2], in test [3], in test [4] and in test [5] was “inactive” each time.
